PrP UTR inh: inhibition of PrP 5' UTR reporter expression; 340,000 compounds, 0.35% hits; inhibition, % (concentration not given with the values); cell-based PrP 5' UTR mRNA reporter, plate reader; in the data active = inhibition above about 52%; note: 0 = median of the neutral control wells
PfHsp40 yeast: rescue of PfHsp40-mediated yeast toxicity | S. cerevisiae expressing PfHsp40, growth rescue, ATP luminescence | growth rescue, % at 12.5 µM | 340,000 compounds, 0.68% hits | AID 504582; in the data active = growth rescue above about 28%, passing the limit was not always enough;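 note: yeast W303a lacking pdr1 and pdr3 grown in galactose medium; growth measured after three days at 30 °C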
Sa RN4220 lethal: S. aureus RN4220 growth inhibition; 330,000 compounds, 0.33% hits; OD600, 16 h; inhibition, % (concentration not given with the values); AID 1259311; in the data active = inhibition above about 85%;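 note: plate controls were untreated cells for no effect and reference antibiotic for full effect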
ugtP null kill: compounds lethal to S. aureus RN4220 ugtP deletion mutant; growth inhibition, % (concentration not given with the values); 330,000 compounds, 0.54% hits; OD600 growth, 16 h; in the data active = growth inhibition above about 68%;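 note: plate controls were untreated wells for no effect and antibiotic for full effect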
Y pestis TopoI: Y. pestis Topo-I inhibition via cleavage products. AID 504884. activity, % at 10 µM. Y. pestis Topo-I cleavage product accumulation, plate reader. 360,000 compounds, 0.064% hits; in the data active = activity above about 50%, passing the limit was not always enough
BJeLR viability: BJeLR cell viability loss; BJeLR (HRASV12) viability, CellTiter-Glo ATP luminescence, 48 h; inhibition, % (no concentration beside the values); 300,000 compounds, 0.17% hits; in the data active = inhibition above about 50%
PrP UTR cherry: prion 5' UTR mRNA inhibition, cherry-pick retest; shares compounds with PrP UTR inh; cell-based prion protein 5' UTR reporter, plate reader; inhibition, % at 2.5 µM; 1,100 compounds, 48% hits; AID 504592; in the data active = inhibition above about 54%
The depositor's hits bear a star; ? = inconclusive; . = no result given. In the library only some 1.4% were active in any assay of this set; here they are far more common.

SMILES	PrP UTR inh	PfHsp40 yeast	Sa RN4220 lethal	ugtP null kill	Y pestis TopoI	BJeLR viability	PrP UTR cherry
CCC(=O)c1ccc(Oc2nc3c(c(=O)n(C)c(=O)n3C)n2CC)cc1	58*	1	0	10	-1	-16	7
C=CCC(CC(=O)NC(CO)Cc1ccccc1)C(=O)NC(COC(=O)C(CC=C)Cc1ccc(F)cc1)Cc1ccccc1 (stereo not drawn)	.	.	9	18	.	.	.
C=CC[N@@+]12CC[C@@]34c5ccccc5N5C=C6C7CC8[C@@]9(CC[N@@+]8(CC=C)CC7=CCO)c7ccccc7N(C=C(C(CC31)C(=CCO)C2)C54)C69 (stereo partly drawn)	.	.	8	7	.	.	.
O=C(C[n+]1ccccc1)N/N=C/c1c(F)cccc1Cl	59*	1	.	.	5	1	-4
O=C(OCCNC(=O)c1cc2ccccc2oc1=O)c1cccnc1	66*	-1	3	1	-3	-6	10
Cc1ccc2c(c1)C(=O)c1c(C(=O)O)cccc1-2	78*	3	6	2	9	-2	-4
O=C(Nc1nnc(-c2ccccc2)o1)NC1CCCCC1	78*	0	3	17	-3	2	-23
CN(C)C(=O)c1cc(C(=O)c2c(F)cccc2F)c[nH]1	68*	-1	-2	1	-4	-3	-14
CCOC(=O)C[N+](C)(C)CCOC1CC2CCC1(C)C2(C)C (stereo not drawn)	-11	0	1	13	-3	2	.
C=C(C)C(=O)Nc1cccc(C2=NOC3(C2)CC(C(N)=O)N(C(=O)CC#N)C3)c1 (stereo not drawn)	.	.	4	-4	.	.	.
O=C(CC(O)CCc1ccccc1)c1ccc(O)cc1 (stereo not drawn)	79*	-2	4	2	4	.	-16
C=CCOC(=O)C1=CC(c2csc3ccccc23)CC(OCCCCO)O1 (stereo not drawn)	.	.	12	7	.	.	.
C(=NN1CCCCCC1)c1ccc2ccccc2n1	94*	-1	-3	-9	16	.	91*
NC(=O)CC(NC(=O)Cc1cccc2ccccc12)c1ccc(NCc2ccc(F)cc2)c([N+](=O)[O-])c1 (stereo not drawn)	75*	2	.	.	33	2	-27
Cc1cc(NC2=CC(=O)C(=O)c3ccccc32)no1	77*	4	.	.	-1	.	-2
Cc1cc(C(=O)N2CC=C(c3ccccc3)CC2)c2ccccc2n1	52*	0	-2	0	-6	47	74*
C[C@H](CO)N1C[C@H](C)[C@@H](CN(C)S(C)(=O)=O)Oc2ccc(NS(=O)(=O)c3cn(C)cn3)cc2C1=O	90*	-3	3	2	-6	.	1
CCCc1c(C(=O)Nc2ccc(C(F)(F)F)cc2)cnn1-c1ccccc1	65*	1	-8	-16	6	-10	-10
C[C@@H]1O[C@@H](O[C@@H]2C=C3CC[C@@H]4C(CC[C@]5(C)[C@@H](c6ccc(=O)oc6)CC[C@]45O)[C@@]3(C)CC2)[C@H](O)[C@H](O)[C@H]1O (stereo partly drawn)	94*	-1	.	.	7	.	90*
COc1ccc(S(=O)(=O)Nc2cccc3c2OC(CN(C)S(=O)(=O)c2ccccc2)C(C)CN(C(C)CO)C3=O)cc1 (stereo not drawn)	.	.	7	-15	.	.	.
N#CC1(Nc2ccc(S(N)(=O)=O)cc2)CCCC1	74*	-2	.	.	-3	.	-13
COc1ccc(NS(=O)(=O)c2ccc(N3CCOCC3)c(NC(=O)c3ccc(F)cc3)c2)cc1	-11	1	4	-5	13	5	.
CC(=O)N(/N=C1\Sc2ccccc2C1=O)c1ccc(C)cc1C	58*	-1	.	.	10	-12	56*
CCN1CCN(Cc2ccc(NC(=O)c3ccc(C)c(NC(=O)c4cncc(-c5cccs5)c4)c3)cc2C(F)(F)F)CC1	61*	-1	-6	-8	-17	.	86*
Cc1cccc(N(NC(=O)C(C)(C)O)C(=O)c2ccccc2)c1	67*	0	1	4	-3	11	-30
SMILES	PrP UTR inh	PfHsp40 yeast	Sa RN4220 lethal	ugtP null kill	Y pestis TopoI	BJeLR viability	PrP UTR cherry
COC(=O)C1C[C@@]2(O)C(O)C(O)C(O)CC2N1Cc1ccc(Cl)cc1 (stereo partly drawn)	.	.	9	2	.	.	.
COc1cc(/C=C/c2nc(N)nc(-c3ccccc3O)n2)cc(OC)c1OC	-4	-2	0	7	8	15	.
COc1ccc(-c2nc3c4c(ncn3n2)-c2ccccc2CC42CCCC2)cc1	-24	-1	.	.	4	4	.
O=C(Nc1cccc(S(=O)(=O)N2CCOCC2)c1)c1cnn2c(C(F)F)cc(-c3ccccc3)nc12	80*	0	13	5	0	-7	18
COc1ccc(CC2NCC(O)C2OC(C)=O)cc1 (stereo not drawn)	77*	2	.	.	-2	.	95*
CN(C)c1ccc(NC(=S)NC(=O)C=Cc2ccco2)cc1	.	.	4	-5	.	.	.
COc1ccccc1OCCC(=O)OCC(=O)NCc1ccc(F)cc1	88*	0	5	4	4	.	10
Cn1c(N)c(C(=O)COC(=O)C2CCCN2S(=O)(=O)c2ccc(Cl)cc2)c(=O)n(C)c1=O (stereo not drawn)	.	.	0	-6	.	.	.
COc1ccc(C(CNC(=O)Cc2cc(OC)c(OC)c(OC)c2)N2CCCC2)cc1 (stereo not drawn)	-25	1	4	0	5	10	.
CCNc1nc(NC(C)C)nc(NS(=O)(=O)c2ccc(N)cc2)n1	-29	0	3	12	8	-1	.
N#Cc1nc(COc2ccc(Cl)cc2)oc1NCc1ccc2c(c1)OCO2	-8	3	-1	-7	25	-7	.
Cc1nn(-c2ccccc2)c2c1C(c1ccc(O)c(O)c1)N1C(=N2)C(Nc2ccccc2)=Nc2ccccc21 (stereo not drawn)	-11	0	12	55	-13	13	.
CC1CN(C(=O)CCC(=O)NCc2ccc(Cl)cc2)c2ccccc2S1 (stereo not drawn)	63*	1	9	8	2	-5	-13
CSc1ccccc1C(=O)Nc1nc2ccccc2[nH]1	-91	0	-2	2	-1	-16	.
O=C(CSc1nnc(-c2ccccc2)o1)Nc1ccccc1F	60*	0	5	5	7	46	59*
O=C(COc1ccccc1Cl)Nc1ccc(C(=O)N2CCCCC2)cc1	-11	-1	5	7	32	0	.
COCC(C)n1c(C)cc(C(=O)COC(=O)c2cccn2C)c1C (stereo not drawn)	67*	-2	0	1	2	.	?
C[C@@H]1COC(=O)[C@@H](Cc2ccc(F)cc2)C/C=C\C[C@H](CC(=O)N(CCO)Cc2ccccc2)C(=O)N1	85*	1	1	-1	29	.	-14
COC1OC2O[C@@]3(C)CCC4C(C)CCC(C1C)[C@@]24OO3 (stereo partly drawn)	.	.	7	5	.	.	.
CCC(C)C(NC(=O)CCCNC(=O)CCC(=O)OC1O[C@H]2OC3(C)CC[C@H]4[C@H](C)CCC(C1C)C24OO3)C(=O)O (stereo partly drawn)	-14	2	.	.	8	2	.
Cc1ccccc1C(=O)N1CCC(C(=O)Nc2nccs2)CC1	88*	2	3	9	-14	-9	-17
O=C(N/N=C/c1c(O)n(-c2ccc(Cl)cn2)c(=O)c2ccccc12)C1CC1	-13	-2	4	0	-4	-2	.
CC(Oc1ccc(F)cc1)C(O)CCN(C)C (stereo not drawn)	74*	0	9	23	-1	1	-12
